Measured values taken from paper PMC5540273 (PLoS ONE, 2017).

How the values were obtained:
Conditions in all cases: concentration: 1 μM, replicates: in singlicate; n = 1
[1] = test system: TYK2(JH2domain-pseudokinase)
[2] = test system: TYRO3
[3] = test system: ULK1
[4] = test system: ULK2
[5] = test system: ULK3
[6] = test system: T1, VEGFR2
T1 construct: gene KDR

[7] = test system: T2, VPS34
T2 construct: gene PIK3C3

[8] = test system: VRK2
[9] = test system: WEE1
[10] = test system: WEE2
[11] = test system: WNK1
[12] = test system: WNK2
[13] = test system: WNK3
[14] = test system: WNK4
[15] = test system: T3, YANK1
T3 construct: gene STK32A

[16] = test system: T4, YANK2
T4 construct: gene STK32B

[17] = test system: T5, YANK3
T5 construct: gene STK32C

[18] = test system: T6, YES
T6 construct: gene YES1

[19] = test system: T7, YSK1
T7 construct: gene STK25

[20] = test system: T8, YSK4
T8 construct: gene MAP3K19
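Note: KINOMEscan kinase panel screen.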

| SMILES | %Inh [1] [%] | %Inh [2] [%] | %Inh [3] [%] | %Inh [4] [%] | %Inh [5] [%] | %Inh [6] [%] | %Inh [7] [%] | %Inh [8] [%] | %Inh [9] [%] | %Inh [10] [%] | %Inh [11] [%] | %Inh [12] [%] | %Inh [13] [%] | %Inh [14] [%] | %Inh [15] [%] | %Inh [16] [%] | %Inh [17] [%] | %Inh [18] [%] | %Inh [19] [%] | %Inh [20] [%] |
| --- | --- | --- | --- | --- | --- | --- | --- | --- | --- | --- | --- | --- | --- | --- | --- | --- | --- | --- | --- | --- |
| CCn1c(-c2nonc2N)nc2c(C#CC(C)(C)O)ncc(OCCCCN)c21.O=C(O)C(F)(F)F.O=C(O)C(F)(F)F [GSK507274] | 29 | 2 | 54 | 32 | 12 | 0 | 34 | 0 | 10 | 14 | 19 | 0 | 21 | 3 | 31 | 0 | 24 | 16 | 0 | 99.4 |
| CCn1c(-c2nonc2N)nc2c(C#CC(C)(C)O)nc(OC[C@H](N)c3ccccc3)cc21 [GSK943949] | 0 | 0 | 0 | 0 | 1 | 1 | 16 | 0 | 1 | 2 | 0 | 0 | 0 | 31 | 0 | 0 | 31 | 19 | 0 | 100 |
| COc1ccc(Nc2nccc(N3CCC(NC(=O)Nc4cccc(OC)c4)C3)n2)cc1 (stereo not drawn) [GSK1379742] | 5 | 0 | 0 | 0 | 17 | 17 | 16 | 0 | 52 | 13 | 0 | 18 | 19 | 0 | 10 | 0 | 0 | 0 | 0 | 23 |
| Cc1ccc(S(=O)(=O)Nc2ccc(Nc3nccc(Nc4cccc5[nH]ncc45)n3)cc2)cc1 [GSK581271] | 93.6 | 0 | 19 | 0 | 38 | 0 | 60 | 0 | 6 | 8 | 4 | 0 | 26 | 16 | 0 | 0 | 3 | 30 | 13 | 67 |
| O=C(Nc1n[nH]c2nc(-c3ccc(O)cc3)ccc12)C1CC1 [SB-710363] | 0 | 0 | 2 | 21 | 29 | 26 | 0 | 0 | 0 | 1 | 32 | 0 | 0 | 70 | 0 | 0 | 0 | 0 | 0 | 92.2 |
| Cl.NC(=O)c1cccc(Nc2nccc(Nc3ccc(Oc4c(Cl)cccc4Cl)c(Cl)c3)n2)c1 [GW659009] | 0 | 0 | 35 | 0 | 4 | 0 | 0 | 2 | 0 | 0 | 3 | 0 | 12 | 0 | 4 | 0 | 5 | 39 | 0 | 3 |
| Cl.c1ccc(-c2ccc3c(Nc4ccc5[nH]ccc5c4)ccnc3c2)nc1 [GW440138] | 27 | 0 | 0 | 0 | 6 | 98.3 | 0 | 40 | 8 | 6 | 0 | 13 | 35 | 55 | 0 | 0 | 0 | 40 | 0 | 51 |
| Cn1cc(-c2[nH]c3cc(NC(=O)[C@H](N)C4CCCCC4)cc4c3c2C=NNC4=O)cn1 | 87 | 73 | 68 | 98.9 | 97.6 | 90.7 | 80 | 0 | 65 | 98.2 | 0 | 4 | 0 | 0 | 16 | 0 | 0 | 88 | 47 | 100 |
| COc1cccc(C2=C(Nc3ccc(Cl)c(C(=O)O)c3)C(=O)NC2=O)c1 [SB-390769] | 100 | 0 | 100 | 100 | 100 | 0 | 0 | 31 | 14 | 0 | 100 | 8 | 100 | 43 | 100 | 7 | 0 | 8 | 0 | 100 |
